Assay results published in article PMC4336329 (PLoS ONE, 2015).
About 14,000 (4.5%) of roughly 310,000 compounds showed an effect of 50% or more. Effects have a minus sign here. Only a selection was taken, and strong results are over-represented in it overall.

Target: human ether-à-go-go-related gene (hERG) potassium channel (human, UniProt Q12809)
Experiment: primary screen, population patch clamp on CHO cells stably expressing hERG; higher = less effect of the substance
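Also: peak tail current of the secondary pulse compared with the same well before compound.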

Sequence of human ether-à-go-go-related gene (hERG) potassium channel (Q12809 whole entry, looked up): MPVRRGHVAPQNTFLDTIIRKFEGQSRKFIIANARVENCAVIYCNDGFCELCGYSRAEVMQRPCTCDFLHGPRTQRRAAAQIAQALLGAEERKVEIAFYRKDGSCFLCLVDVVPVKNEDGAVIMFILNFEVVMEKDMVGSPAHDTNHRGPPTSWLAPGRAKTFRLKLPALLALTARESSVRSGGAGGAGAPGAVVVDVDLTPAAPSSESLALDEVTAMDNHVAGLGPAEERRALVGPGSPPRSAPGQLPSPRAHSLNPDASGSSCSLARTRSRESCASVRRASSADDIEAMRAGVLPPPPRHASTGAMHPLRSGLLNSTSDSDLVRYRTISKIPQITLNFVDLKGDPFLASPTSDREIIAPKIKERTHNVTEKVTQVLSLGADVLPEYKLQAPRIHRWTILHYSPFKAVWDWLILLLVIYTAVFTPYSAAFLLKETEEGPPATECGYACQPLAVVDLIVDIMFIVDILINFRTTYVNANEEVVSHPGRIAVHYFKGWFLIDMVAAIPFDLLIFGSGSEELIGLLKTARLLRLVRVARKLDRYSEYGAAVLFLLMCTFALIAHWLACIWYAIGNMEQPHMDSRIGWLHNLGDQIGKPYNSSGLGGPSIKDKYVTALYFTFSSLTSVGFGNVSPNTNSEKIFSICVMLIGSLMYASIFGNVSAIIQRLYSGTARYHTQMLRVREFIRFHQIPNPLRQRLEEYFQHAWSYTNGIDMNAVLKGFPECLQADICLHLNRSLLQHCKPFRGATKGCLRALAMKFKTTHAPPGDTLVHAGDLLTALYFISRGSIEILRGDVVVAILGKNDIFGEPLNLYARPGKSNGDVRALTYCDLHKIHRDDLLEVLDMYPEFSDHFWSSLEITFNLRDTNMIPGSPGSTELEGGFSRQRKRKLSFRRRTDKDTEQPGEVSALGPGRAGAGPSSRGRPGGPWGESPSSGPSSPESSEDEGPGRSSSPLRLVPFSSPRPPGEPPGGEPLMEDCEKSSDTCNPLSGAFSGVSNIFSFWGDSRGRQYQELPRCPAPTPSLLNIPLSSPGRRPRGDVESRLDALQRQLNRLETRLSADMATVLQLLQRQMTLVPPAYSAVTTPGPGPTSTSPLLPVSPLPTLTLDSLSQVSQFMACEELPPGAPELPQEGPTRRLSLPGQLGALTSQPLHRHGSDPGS

| SMILES | hERG current change (%, negative = inhibition) at 10uM [%] |
| --- | --- |
| CCC(=O)N1CCc2cc(Br)cc(S(=O)(=O)CCC(=O)NCCc3ccccc3)c21 | 3.68 |
| O=C(CCC(=O)Nc1ccccc1)N/N=C/c1ccc2c(c1)OCO2 | 28.7 |
| COc1ccc(S(=O)(=O)N2CCC(n3cnc4ccccc43)CC2)cc1 | -64.9 |
| COc1cccc(CNn2c(-c3cccc(C)c3)nc3ccccc3c2=O)c1 | -9.77 |
| CCN1CCN(C(=O)CCc2nnc(CCCCc3ccccc3)o2)[C@@H](C)C1=O | 16.5 |
| CCOC(=O)CNC(=S)N(CCCN1CCCCCC1)Cc1cccs1 | -65.8 |
| CC1CCN(CC(=O)N2CCCc3c2c(=O)oc2ccc(OCc4ccccc4)cc32)CC1 | -10.5 |
| Cc1noc2ncnc(Sc3ccc(Cl)cc3)c12 | 16.3 |
| Cc1ccc2nc(SCC(=O)Nc3ccc(F)c([N+](=O)[O-])c3)[nH]c2c1 | -2.06 |
| C(=C\c1ccccc1)/CSc1nnc(-c2cccnc2)n1Cc1ccco1 | -70.8 |
| COC(=O)c1ccc(NC(=O)COc2ccc(S(=O)(=O)N3CCCCC3)cc2)cc1 | -9.57 |
| COc1cc(-c2nc(CN3CCN(c4ncccn4)CC3)c(C)o2)ccc1F | -9.65 |
| CCOCCn1c(CN2CCCC(C)C2)nc2c1c(=O)n(C)c(=O)n2C (stereo not drawn) | 11.7 |
| COc1ccc(C(CCNC(C)c2ccccc2)c2ccc(F)cc2)cc1 (stereo not drawn) | -54.6 |
| COc1cccc(C(=O)Oc2ccc3ccc(=O)oc3c2)c1 | 42.3 |
| CCc1ccc2[nH]c(=O)c(CN(CCCN3CCOCC3)C(=O)Nc3ccc(F)cc3)cc2c1 | -68.1 |
| Cc1ccc(C)c(-n2c(SCC(=O)Nc3nonc3C)nnc2-c2ccoc2C)c1 | -61.2 |
| COc1ccc(C(CNC(=O)c2ccc(OC)c(S(=O)(=O)N3CCCC3)c2)N2CCCC2)cc1 (stereo not drawn) | 9.12 |
| CNC(=O)CSc1nnc(-c2ccco2)n1-c1cc(C)ccc1C | -2.95 |
| O=c1oc(-c2cccs2)nc2sc3c(c12)CCCC3 | -1.83 |
| CCOc1ccc(C(=O)C[n+]2ccc(C(=O)NCCO)cc2)cc1.[Br-] | 18.3 |
| O=C1c2ccccc2C(=O)C1(CO)c1ccc(OC(F)F)cc1 | 18.3 |
| CN(Cc1nccn1C)C(=O)C1CCC(=O)N(Cc2cccc(C(F)(F)F)c2)C1 (stereo not drawn) | -9.93 |

| SMILES | hERG current change (%, negative = inhibition) at 10uM [%] |
| --- | --- |
| Nc1c(C(=O)C2CC2)sc2nc(-c3ccccc3)cc(C(F)(F)F)c12 | 18.8 |
| NC(=O)N/N=C/c1cn(-c2ccccc2)nc1-c1ccccc1 | -6.63 |
| COc1cccc(CC2(CO)CCCN(Cc3sc(N4CCCC4)nc3Cl)C2)c1 (stereo not drawn) | -27.2 |
| Cc1ccc(-c2nc(CSCC(=O)NC3CCN(Cc4ccccc4)CC3)c(C)o2)cc1 | -44 |
| CCOc1ccc(Oc2ccc(C(F)(F)F)cc2NC(=O)C2=COCCO2)cc1 | 13.6 |
| CCCCCCn1c(N2CCC(C(N)=O)CC2)nc2c1c(=O)n(C)c(=O)n2C | -56.4 |
| CCN(CC)S(=O)(=O)c1cccc(C(=O)N/N=C/c2ccc(O)c(O)c2O)c1 | 11.4 |
| COc1ccc2nc(C)c3c(c2c1)OC(C(C)(Cl)Br)C3 (stereo not drawn) | -34 |
| NC(=S)/N=C/c1c(O)[nH]c(=O)[nH]c1=O | 12.5 |
| CC1(C)C(CO)=CC(=O)C2=C1SCC(=O)N2 | -16.3 |
| COc1ncnc2c1sc1nc(-c3ccccc3)c3c(c12)CCCC3 | 15.6 |
| CC(=O)c1ccc(N2CCN(S(=O)(=O)c3ccc4c(c3)NC(=O)CC(=O)N4)CC2)cc1 | 13.4 |
| CC(=O)OCC(=O)[C@@]1(OC(C)=O)[C@@H](C)C[C@H]2[C@@H]3C[C@H](F)C4=CC(=O)C=C[C@]4(C)[C@@]3(F)[C@@H](O)C[C@@]21C | -15.1 |
| CCC(C)NC(=O)c1cn(CC)c2cc(N3CCN(C(=O)c4ccco4)CC3)c(F)cc2c1=O (stereo not drawn) | -55.2 |
| COc1ccc(/C=C/C2=CCN(C)CC2)cc1.Cl | -19.7 |
| COc1ccccc1CNC(=O)CNC(=O)[C@@H]1Cc2ccccc2CN1 | 1.14 |
| COc1cccc(CC2(CO)CCCN(Cc3cn[nH]c3C3CCCCC3)C2)c1 (stereo not drawn) | -45.1 |
| O=C(NNc1ncnc2c1cnn2-c1ccc(F)cc1)c1cccs1 | 6.55 |
| Cc1csc(NC(=O)c2sccc2C)n1 | 12.7 |
| NC(=O)NC(=O)CN1C(=O)NC(c2ccccc2)(c2ccccc2)C1=O | 4.8 |
| Nn1c(SCC(=O)N2CCN(S(=O)(=O)c3ccc(Cl)cc3)CC2)nnc1-c1cccs1 | -52.1 |
| Cc1ccc(NC(=O)CNC(=O)c2ccco2)cc1Cl | 17 |
